Measurements: PubChem BioAssay (EPA / NIEHS)
Active and inactive are the calls of the source. How the source made its calls: active means hit-call score of the fitted dose curve at least 0.9, where 1 is the maximum; inactive means score below 0.9.

How the values were obtained:
[1] = read-out: Tumor necrosis factor receptor superfamily member 6 (Homo sapiens) (UniProt P25445); assay: LTEA_HepaRG_FAS: Life Technologies and Expression Analysis (LTEA) Assay for Fas cell surface death receptor (FAS) using HepaRG (AID 2283447); conditions: mRNA level, 48 h; actives raise or lower the signal
In short: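 FAS transcript level was measured by TaqMan qRT-PCR against three housekeeping genes after 48 h chemical exposure. Cells were HepaRG, 0.5% DMSO vehicle, with a top concentration of 100 uM and half-log dilutions over eight points, in duplicate.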

[2] = read-out: Fatty acid synthase (Homo sapiens) (UniProt P49327); assay: LTEA_HepaRG_FASN: Life Technologies and Expression Analysis (LTEA) Assay for Fatty Acid Synthase (FASN) using HepaRG (AID 2283448); conditions: mRNA level, 48 h; actives raise or lower the signal
In short: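 Cells were plated, cultured 48 h, switched to serum-free induction medium, then dosed in duplicate (max 100 uM, half-log dilutions, 0.5% DMSO) for 48 h. RNA was then isolated and FASN quantified by qRT-PCR.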

[3] = read-out: Cyclin D2 (CCND2), CCND2 (gene 894); assay: LTEA_HepaRG_CCND2: Life Technologies and Expression Analysis (LTEA) Assay for Cyclin D2 (CCND2) using HepaRG (AID 2283449); conditions: mRNA level, 48 h; actives raise or lower the signal
In short: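 CCND2 transcript levels, quantified by qRT-PCR and normalised to three housekeeping genes, were fitted bidirectionally against 0.5% DMSO. HepaRG cultures were dosed 48 h in duplicate with an 8-point half-log series up to 100 uM.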

[4] = read-out: Cyclin Dependent Kinase Inhibitor 1A (CDKN1A), CDKN1A (gene 1026); assay: LTEA_HepaRG_CDKN1A: Life Technologies and Expression Analysis (LTEA) Assay for Cyclin Dependent Kinase Inhibitor 1A (CDKN1A) using HepaRG (AID 2283450); conditions: mRNA level, 48 h; actives raise or lower the signal
In short: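 Differentiated human HepaRG cells, pre-cultured 48 h, were exposed in duplicate for 48 h in serum-free induction medium to eight half-log concentrations up to 100 uM (0.5% DMSO). CDKN1A mRNA was measured by qRT-PCR, normalized to ACTB/GAPDH/POLR2A, bidirectionally fitted versus DMSO.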

[5] = read-out: Cyclin D1 (CCND1), CCND1 (gene 595); assay: LTEA_HepaRG_CCND1: Life Technologies and Expression Analysis (LTEA) Assay for Cyclin D1 (CCND1) using HepaRG (AID 2283451); conditions: mRNA level, 48 h; actives raise or lower the signal
In short: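 Differentiated human HepaRG cells in serum-free induction medium were exposed 48 h to eight half-log concentrations up to 100 uM in 0.5% DMSO; mRNA quantified by TaqMan qRT-PCR, normalized to ACTB, GAPDH, POLR2A, fitted bidirectionally versus DMSO.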

[6] = read-out: catalase (CAT), CAT (gene 847); assay: LTEA_HepaRG_CAT: Life Technologies and Expression Analysis (LTEA) Assay for catalase (CAT) using HepaRG (AID 2283452); conditions: mRNA level, 48 h; actives raise or lower the signal;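 on AC50: TaqMan qRT-PCR signal normalized to ACTB GAPDH and POLR2A housekeeping genes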
In short: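 Expression of CAT was quantified by TaqMan qRT-PCR with ACTB/GAPDH/POLR2A normalization after 48 h chemical exposure of HepaRG. Eight-point half-log series, top 100 uM, in 0.5% DMSO; gain or loss fitted against vehicle.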

[7] = read-out: flavin-containing dimethylaniline monooxygenases 3 (FMO3), FMO3 (gene 2328); assay: LTEA_HepaRG_FMO3: Life Technologies and Expression Analysis (LTEA) Assay for flavin-containing dimethylaniline monooxygenases 3 (FMO3) using HepaRG (AID 2283453); conditions: mRNA level, 48 h; actives raise or lower the signal
In short: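 FMO3 transcript quantified by TaqMan qRT-PCR against three housekeeping genes after 48 h chemical exposure of HepaRG cells. Eight-point half-log series, top 100 uM, 0.5% DMSO vehicle; phenobarbital 1mM induction control; up- or down-regulation fitted.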

[8] = read-out: Cytochrome P450 (CYP1A1), CYP1A1 (gene 1543); assay: LTEA_HepaRG_CYP1A1: Life Technologies and Expression Analysis (LTEA) Assay for Cytochrome P450 (CYP1A1) using HepaRG (AID 2283454); conditions: mRNA level, 48 h; actives raise or lower the signal
In short: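 Differentiated HepaRG cells in serum-free induction medium were exposed in duplicate for 48 h to eight half-log concentrations up to 100 uM in 0.5% DMSO. CYP1A1 mRNA was quantified by TaqMan qRT-PCR, normalized to ACTB, GAPDH and POLR2A.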

[9] = read-out: CFLAR gene, CFLAR (gene 8837); assay: LTEA_HepaRG_CFLAR: Life Technologies and Expression Analysis (LTEA) Assay for CFLAR gene using HepaRG (AID 2283455); conditions: mRNA level, 48 h; actives raise or lower the signal
In short: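 Transcript level by qRT-PCR (normalized to ACTB, GAPDH and POLR2A) after 48 h chemical exposure of HepaRG cells, top concentration 100 uM with half-log steps, 0.5% DMSO vehicle, duplicates; fitted bidirectionally against DMSO baseline.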

[10] = read-out: Forkhead box O1 (FOXO1), FOXO1 (gene 2308); assay: LTEA_HepaRG_FOXO1: Life Technologies and Expression Analysis (LTEA) Assay for Forkhead box O1 (FOXO1) using HepaRG (AID 2283456); conditions: mRNA level, 48 h; actives raise or lower the signal
In short: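 FOXO1 transcript quantified by qRT-PCR after 48 h chemical exposure (top 100 uM, half-log steps, 0.5% DMSO) of HepaRG cells, housekeeping-normalized (ACTB/GAPDH/POLR2A). Changes fitted in both directions relative to vehicle.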

[11] = read-out: growth arrest and DNA damage 45 (GADD45A), GADD45A (gene 1647); assay: LTEA_HepaRG_GADD45A: Life Technologies and Expression Analysis (LTEA) Assay for growth arrest and DNA damage 45 (GADD45A) using HepaRG (AID 2283458); conditions: mRNA level, 48 h; actives raise or lower the signal
In short: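 Transcript induction or loss, quantified by TaqMan qRT-PCR against three housekeeping genes, is the read-out. HepaRG cells received chemicals for 48 h across eight half-log concentrations from 100 uM in 0.5% DMSO; gain and loss fitted relative to DMSO.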

[12] = read-out: Forkhead box O3 (FOXO3), FOXO3 (gene 2309); assay: LTEA_HepaRG_FOXO3: Life Technologies and Expression Analysis (LTEA) Assay for Forkhead box O3 (FOXO3) using HepaRG (AID 2283459); conditions: mRNA level, 48 h; actives raise or lower the signal
In short: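 FOXO3 transcript measured by qRT-PCR (normalized to ACTB, GAPDH, POLR2A) after 48 h exposure of HepaRG cells in serum-free induction medium. Duplicates, eight half-log concentrations up to 100 uM, 0.5% DMSO; gain or loss fitted against DMSO.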

[13] = read-out: ABC Transporter (ABCB1), ABCB1 (gene 5243); assay: LTEA_HepaRG_ABCB1: Life Technologies and Expression Analysis (LTEA) Assay for ABC Transporter (ABCB1) using HepaRG (AID 2283460); conditions: mRNA level, 48 h; actives raise or lower the signal
In short: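 ABCB1 transcript level measured by TaqMan qRT-PCR against three housekeeping genes after 48 h chemical exposure of differentiated HepaRG cells. Top concentration 100 uM, half-log steps, eight points, 0.5% DMSO vehicle; bidirectional fit relative to DMSO.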

[14] = read-out: growth arrest and DNA damage 45 (GADD45B), GADD45B (gene 4616); assay: LTEA_HepaRG_GADD45B: Life Technologies and Expression Analysis (LTEA) Assay for growth arrest and DNA damage 45 (GADD45B) using HepaRG (AID 2283461); conditions: mRNA level, 48 h; actives raise or lower the signal
In short: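 Differentiated HepaRG cells, plated 48 h then switched to serum-free induction medium, were exposed 48 h in duplicate to eight half-log concentrations from 100 uM in 0.5% DMSO; mRNA quantified by qRT-PCR, normalized to ACTB/GAPDH/POLR2A, bidirectional fit versus DMSO.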

[15] = read-out: ABC Transporter (ABCB11), ABCB11 (gene 8647); assay: LTEA_HepaRG_ABCB11: Life Technologies and Expression Analysis (LTEA) Assay for ABC Transporter (ABCB11) using HepaRG (AID 2283463); conditions: mRNA level, 48 h; actives raise or lower the signal
In short: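 ABCB11 transcript levels quantified by TaqMan qRT-PCR against three housekeeping genes after 48 h chemical exposure of HepaRG cultures. Concentrations up to 100 uM in half-log steps, 0.5% DMSO vehicle; both induction and suppression scored.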

[16] = read-out: ABC Transporter (ABCC2), ABCC2 (gene 1244); assay: LTEA_HepaRG_ABCC2: Life Technologies and Expression Analysis (LTEA) Assay for ABC Transporter (ABCC2) using HepaRG (AID 2283464); conditions: mRNA level, 48 h; actives raise or lower the signal
In short: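 HepaRG cells were plated 48 h, switched to serum-free induction medium, then exposed in duplicate for 48 h to 8 concentrations (top 100 uM, half-log steps, 0.5% DMSO). ABCC2 mRNA was measured by qRT-PCR normalized to ACTB/GAPDH/POLR2A; bidirectional fitting versus DMSO.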

[17] = read-out: ATP-citrate lyase (ACLY), ACLY (gene 47); assay: LTEA_HepaRG_ACLY: Life Technologies and Expression Analysis (LTEA) Assay for ATP-citrate lyase (ACLY) using HepaRG (AID 2283466); conditions: mRNA level, 48 h; actives raise or lower the signal
In short: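 ACLY mRNA quantified by qRT-PCR on Fluidigm arrays against three housekeeping genes, after 48 h chemical treatment of HepaRG cells (top concentration 100 uM, half-log steps, 0.5% DMSO vehicle). Up- or down-regulation fitted relative to DMSO.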

[18] = CEETOX_H295R_TESTO: CeeTox H295R High-throughput Steroidogenesis Assay for Testosterone (TESTO) (AID 2283457); conditions: actives raise or lower the signal
In short: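 H295R human adrenal cells in DMEM/F12 with ITS+ and Nu-Serum, exposed to chemicals for 48 h. Testosterone in medium measured by MTBE extraction, reverse-phase HPLC-MS/MS; bidirectional fit versus DMSO baseline. MTT viability checked in same wells.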

[19] = read-out: ABC Transporter (ABCC3), ABCC3 (gene 8714); assay: LTEA_HepaRG_ABCC3: Life Technologies and Expression Analysis (LTEA) Assay for ABC Transporter (ABCC3) using HepaRG (AID 2283462); conditions: mRNA level, 48 h; actives raise or lower the signal
In short: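 HepaRG cells in serum-free induction medium were exposed for 48 h in duplicate to 8-point half-log concentrations topping at 100 uM in 0.5% DMSO. ABCC3 mRNA was measured by qRT-PCR normalized to ACTB, GAPDH and POLR2A, with bidirectional fitting versus DMSO.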

[20] = read-out: Broad substrate specificity ATP-binding cassette transporter ABCG2 (Homo sapiens) (UniProt Q9UNQ0); assay: LTEA_HepaRG_ABCG2: Life Technologies and Expression Analysis (LTEA) Assay for ABC Transporter (ABCG2) using HepaRG (AID 2283465); conditions: mRNA level, 48 h; actives raise or lower the signal
In short: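 ABCG2 transcript was quantified by TaqMan qRT-PCR against three housekeeping genes in HepaRG cells. Cells were treated in duplicate for 48 h across an 8-point half-log series up to 100 uM, with 0.5% DMSO vehicle. Gain or loss versus DMSO was fit.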

Measured: AC50

Sequence of Fatty acid synthase (Homo sapiens) (P49327 whole entry, looked up): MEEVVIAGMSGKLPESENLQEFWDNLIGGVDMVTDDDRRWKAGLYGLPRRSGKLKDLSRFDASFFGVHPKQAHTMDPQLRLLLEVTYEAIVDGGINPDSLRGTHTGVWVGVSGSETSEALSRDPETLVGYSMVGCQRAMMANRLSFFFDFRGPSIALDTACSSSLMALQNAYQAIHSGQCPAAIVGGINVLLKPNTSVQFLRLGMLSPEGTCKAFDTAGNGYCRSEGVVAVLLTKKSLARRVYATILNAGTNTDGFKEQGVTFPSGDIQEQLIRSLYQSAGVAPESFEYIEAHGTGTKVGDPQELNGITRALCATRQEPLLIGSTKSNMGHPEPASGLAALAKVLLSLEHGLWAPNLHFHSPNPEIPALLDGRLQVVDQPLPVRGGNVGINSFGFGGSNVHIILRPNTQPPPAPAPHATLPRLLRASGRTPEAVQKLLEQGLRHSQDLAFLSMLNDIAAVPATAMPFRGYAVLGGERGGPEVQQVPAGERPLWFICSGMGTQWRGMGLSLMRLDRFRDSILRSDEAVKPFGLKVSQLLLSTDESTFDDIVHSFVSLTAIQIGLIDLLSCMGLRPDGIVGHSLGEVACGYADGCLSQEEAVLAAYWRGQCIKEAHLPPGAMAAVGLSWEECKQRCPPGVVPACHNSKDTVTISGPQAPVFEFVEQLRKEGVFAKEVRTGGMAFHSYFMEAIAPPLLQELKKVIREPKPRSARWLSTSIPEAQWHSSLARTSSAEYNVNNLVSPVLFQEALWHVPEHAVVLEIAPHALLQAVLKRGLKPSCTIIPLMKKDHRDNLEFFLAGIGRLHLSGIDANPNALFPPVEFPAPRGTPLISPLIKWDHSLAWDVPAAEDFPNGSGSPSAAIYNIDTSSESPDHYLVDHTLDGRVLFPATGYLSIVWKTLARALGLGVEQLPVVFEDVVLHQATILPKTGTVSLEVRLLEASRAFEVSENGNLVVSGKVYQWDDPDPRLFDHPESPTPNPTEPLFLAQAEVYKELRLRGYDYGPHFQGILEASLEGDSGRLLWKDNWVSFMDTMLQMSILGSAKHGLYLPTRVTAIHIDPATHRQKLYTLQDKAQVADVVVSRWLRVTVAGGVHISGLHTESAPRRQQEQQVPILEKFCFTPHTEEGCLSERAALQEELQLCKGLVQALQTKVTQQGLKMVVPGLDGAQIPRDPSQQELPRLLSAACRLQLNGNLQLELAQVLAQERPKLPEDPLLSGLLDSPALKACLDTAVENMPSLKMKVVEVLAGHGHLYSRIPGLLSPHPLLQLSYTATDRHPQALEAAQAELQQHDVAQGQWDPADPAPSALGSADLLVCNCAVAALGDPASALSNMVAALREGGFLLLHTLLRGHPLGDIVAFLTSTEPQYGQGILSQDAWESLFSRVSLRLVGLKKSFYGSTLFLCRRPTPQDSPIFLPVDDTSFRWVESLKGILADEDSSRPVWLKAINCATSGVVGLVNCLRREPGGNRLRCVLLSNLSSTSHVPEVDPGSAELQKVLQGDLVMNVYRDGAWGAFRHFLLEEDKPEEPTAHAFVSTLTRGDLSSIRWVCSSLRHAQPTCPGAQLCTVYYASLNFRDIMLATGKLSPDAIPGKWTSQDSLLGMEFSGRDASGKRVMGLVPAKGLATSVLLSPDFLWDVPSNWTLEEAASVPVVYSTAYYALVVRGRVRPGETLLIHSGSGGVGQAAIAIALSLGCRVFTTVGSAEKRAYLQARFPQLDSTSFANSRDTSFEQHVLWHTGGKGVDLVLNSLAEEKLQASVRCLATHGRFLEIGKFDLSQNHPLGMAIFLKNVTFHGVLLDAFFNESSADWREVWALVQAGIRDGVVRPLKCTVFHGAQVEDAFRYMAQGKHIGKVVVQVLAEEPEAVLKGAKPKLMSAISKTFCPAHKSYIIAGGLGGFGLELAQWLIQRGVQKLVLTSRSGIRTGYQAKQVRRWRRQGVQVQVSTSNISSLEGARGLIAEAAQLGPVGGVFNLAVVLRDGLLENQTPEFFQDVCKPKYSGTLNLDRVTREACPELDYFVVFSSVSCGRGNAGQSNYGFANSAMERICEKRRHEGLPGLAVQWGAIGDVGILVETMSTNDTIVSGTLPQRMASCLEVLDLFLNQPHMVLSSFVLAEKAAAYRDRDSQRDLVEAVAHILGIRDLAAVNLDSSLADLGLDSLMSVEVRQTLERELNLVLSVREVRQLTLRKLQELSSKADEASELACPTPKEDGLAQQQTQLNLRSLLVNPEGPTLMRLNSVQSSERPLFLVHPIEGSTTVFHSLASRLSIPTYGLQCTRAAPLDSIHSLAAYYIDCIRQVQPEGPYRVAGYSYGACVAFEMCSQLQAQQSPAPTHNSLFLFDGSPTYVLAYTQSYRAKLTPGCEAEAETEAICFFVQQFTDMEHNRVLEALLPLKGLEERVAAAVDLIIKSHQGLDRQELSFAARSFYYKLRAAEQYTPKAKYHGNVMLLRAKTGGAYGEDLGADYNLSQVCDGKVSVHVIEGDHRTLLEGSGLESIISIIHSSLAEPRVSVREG
Sequence of Broad substrate specificity ATP-binding cassette transporter ABCG2 (Homo sapiens) (Q9UNQ0 whole entry, looked up): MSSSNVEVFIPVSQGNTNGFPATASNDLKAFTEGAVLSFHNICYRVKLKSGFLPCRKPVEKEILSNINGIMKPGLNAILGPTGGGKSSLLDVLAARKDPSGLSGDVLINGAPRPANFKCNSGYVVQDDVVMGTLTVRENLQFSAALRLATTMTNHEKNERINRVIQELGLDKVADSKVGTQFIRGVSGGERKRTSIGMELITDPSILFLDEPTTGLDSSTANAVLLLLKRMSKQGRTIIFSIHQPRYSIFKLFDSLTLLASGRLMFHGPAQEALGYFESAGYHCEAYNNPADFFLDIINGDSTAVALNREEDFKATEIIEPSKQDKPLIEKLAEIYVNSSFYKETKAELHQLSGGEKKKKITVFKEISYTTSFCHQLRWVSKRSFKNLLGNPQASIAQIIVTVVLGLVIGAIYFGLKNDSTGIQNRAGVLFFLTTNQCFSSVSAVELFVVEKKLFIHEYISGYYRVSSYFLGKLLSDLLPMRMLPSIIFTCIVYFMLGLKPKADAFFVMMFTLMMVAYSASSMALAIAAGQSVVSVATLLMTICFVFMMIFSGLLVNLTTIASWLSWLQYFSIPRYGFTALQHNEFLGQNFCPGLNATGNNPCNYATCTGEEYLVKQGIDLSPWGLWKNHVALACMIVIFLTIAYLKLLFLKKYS

Cc1cc(=O)[nH]c(=S)[nH]1
active: [8] 50 µM
not listed: [18] | [19] | [20]
inactive: all other assays above

CCOc1ccc2c(c1)C(C)=CC(C)(C)N2
active: [4] 50 µM | [8] 17.5 µM | [13] 5.26 µM | [20] 1.02 µM
not listed: [7] | [11]
inactive: all other assays above

CCCCCCCCCCC
active: [8] 50 µM
not listed: [7] | [18] | [20]
inactive: all other assays above

CNCc1cc(F)ccc1Oc1ccc(Cl)c(Cl)c1
active: [2] 50 µM | [4] 20.5 µM | [6] 82.8 µM | [7] 93.3 µM | [9] 12.1 µM | [14] 91.3 µM | [16] 75.6 µM
not listed: [18] | [19]
inactive: all other assays above
